This note sets out measurements from PubChem BioAssay AID1259343 (VanderVen Lab, College of Veterinary Medicine, Cornell …, 2017).

The campaign covered roughly 6,200 compounds. About 2,900 (47%) were called active. Rule as the data show it: active = inhibition above about 50%; inactive = the rest. The set was probably picked from earlier hits. This is one part of the list.

The experiment in a line: Mycobacterium tuberculosis growth inhibition, primary screen (AID 1259343). The settings on record: inhibition: at 10 µM, stronger effect = higher value; outcome: 10 uM.
Broadly, the inhibition is the change of the read-out against control, counted positive when it falls. For `COc1ccc(CC2CN(Cc3ccc(OC)c(F)c3)CCO2)cc1` (stereo not drawn), the inhibition was 30.9% (inactive).
The result for `CC1(C(=O)Nc2nc(-c3ccccc3Cl)cs2)Cc2ccccc2C(=O)O1` (stereo not drawn) reads 37.1% (inactive); that for `O=P1(Nc2ccc(-c3ccccc3)cc2)C=C(c2ccccc2)OC(c2ccccc2)=C1`, 98.4% (active); that for `CCN1CCc2c(sc(NC(=O)C(C)(C)C)c2-c2nc3ccccc3s2)C1`, 100% (active).
The same measure for `O=C(O)c1cnc(/C=C/c2cc(Cl)c3c(c2)OCCCO3)s1`: 85.9% (active); for `Cn1nc(C(C)(C)C)cc1NC(=O)c1ccc(C(F)(F)F)cc1`: 21.5% (inactive); for `CCOC(=O)CSc1nnc(CNc2ccc(C)c(Cl)c2)n1C`: 94.2% (active).
Regarding `CC(C)c1nnc2sc(C3CCc4ccccc4C3)nn12` (stereo not drawn), the inhibition was 43.3% (inactive).
The same measure for `O=C(Nc1ccc2ccccc2n1)C1CC2CCC1C2` (stereo not drawn): 45.8% (inactive).
Consider `Cc1ccc(NC(=O)N(C)Cc2ccc(O)cc2)cc1F`, for which the inhibition was 59.5% (active).
The same measure for `CCSc1ncc(CN2CCN(c3nc4ccccc4o3)CC2)cn1`: 95.3% (active).
The result for `CC(=O)c1ccc(-c2ccc(Br)s2)cc1` reads 37% (inactive); that for `O=S(=O)(/C=C/c1ccccc1)NC12CC3CC(CC(C3)C1)C2`, -12.7% (inactive); that for `Cc1ccn(CC(=O)N2CCC(C(=O)Nc3ccc(Oc4ccccc4F)cc3)CC2)n1`, 19.3% (inactive).
As to `CC(=O)Nc1ccc(OCc2ccc(Br)cc2F)cc1`, the inhibition is 62.5% (active).
The same measure for `O=C(Nc1cccc(-c2cccc(Cl)c2)c1)C1CCN(C(=O)c2csnn2)CC1`: -4.87% (inactive).
The same measure for `Cc1nc2cc(NC(=O)C3CCCN(C(=O)OC(C)(C)C)C3)ccc2o1` (stereo not drawn): 82.6% (active).
The same measure for `O=[N+]([O-])c1ccc2nc(C(F)(F)F)[nH]c2c1`: 102% (active); for `CCCc1cc(=O)[nH]c(-n2nc(C)cc2NC(=O)Cc2ccc(OCC)cc2)n1`: -19.4% (inactive).
As to `CCCc1nnc(-c2cc3ccccc3[nH]2)o1`, the inhibition was 38.4% (inactive).
The same measure for `Cc1c(CN(C)Cc2nc(Cc3cccc(C(F)(F)F)c3)no2)[nH]c2ccccc12`: 66.5% (active); for `O=C(c1ccc(N2CCCCC2)c([N+](=O)[O-])c1)N1CCc2ccccc21`: 23.8% (inactive); for `CCCCCCSc1nnc2[nH]c(=O)cc(N)n12`: “inactive”.
The result for `CC(=O)NC1CCN(Cc2nc(-c3cccc(Oc4ccccc4)c3)oc2C)C1` (stereo not drawn) reads 24.9% (inactive).
As for `COc1cc(C=Nc2ccc(I)cc2)cc(OC)c1OC`, the inhibition is 75.7% (active).
The result for `O=S(=O)(Nc1ccc(Cl)cc1F)c1ccc(Cl)s1` reads -6.72% (inactive); that for `N#CC(=Cc1ccc(O)cc1)c1ccc([N+](=O)[O-])cc1`, 27.9% (inactive).
For `Cn1c2ccccc2n2c3ncccc3c(=O)c(C#N)c12`, the inhibition is 41.8% (inactive).
As for `Oc1c(I)cc2oc3c(c2c1C=NCc1ccncc1)CCCC3`, the inhibition is 8.12% (inactive).
Take `O=C(NC1CC1)c1c(NC(=O)C23CC4CC(CC(C4)C2)C3)sc2c1CCCC2`: the inhibition was 41.1% (inactive).
Regarding `Cc1ccc(OCc2cc(C(=O)N(C)CC3Cc4ccccc4O3)no2)cn1` (stereo not drawn), the inhibition entry was “inactive”.
Turning to `CC1CCc2c(Cl)cc(Cl)c(O)c2N1` (stereo not drawn), the inhibition is 103% (active).
The same measure for `CC(=O)Oc1ccc2c(=O)oc(COc3ccc(C)c(C)c3)nc2c1`: 60.8% (active); for `Clc1cccc(C2C=C(c3ccc(-c4ccccc4)cc3)Nc3nnnn32)c1Cl` (stereo not drawn): 93.5% (active); for `COCc1ccccc1CNC(=O)CN1CCC(C)Sc2ccccc21` (stereo not drawn): -20.7% (inactive).
The result for `CCCCC1CCC(C(=O)Nc2noc3ncccc23)CC1` (stereo not drawn) reads 99.3% (active); that for `CC(C)(C)c1ccc(OCc2ccc(C(=O)OCC#N)cc2)cc1`, -2.26% (inactive); that for `O=C(O)CC[N+](=O)[O-]`, 98.6% (active).
`CCCC(C)NC(=O)CSc1nnc(-c2ccc(Cl)cc2)o1` (stereo not drawn): the inhibition was 95.8% (active).
Regarding `CCc1cc2c(N3CCCCC3)ncnc2s1`, the inhibition is 46.7% (inactive).
For the compound `O=C(CSc1ncnc2sc3c(c12)CCC3)N1CCCC1`, the inhibition is 18.6% (inactive).
Turning to `Cn1c(=S)[nH]c2scc(-c3cccs3)c2c1=O`, the inhibition is -21.9% (inactive).
The same measure for `CCc1ccc(C(=O)NCc2ccc(C#N)cc2)o1`: 12.2% (inactive).
The result for `O=S(=O)(c1ccc(Cl)s1)N1CCN(c2ccnc3cc(Cl)ccc23)CC1` reads 9.81% (inactive); that for `Clc1cnc(NN=Cc2ccco2)c(Cl)c1`, 85.9% (active); that for `c1csc(-c2nc(SCC3COc4ccccc4O3)n[nH]2)c1` (stereo not drawn), -27.5% (inactive).
The same measure for `Oc1c(N=Nc2ccccc2)cc2c3c1CCCN3CCC2`: 16.8% (inactive); for `C=CCOc1ccc(S(=O)(=O)c2ccc(O)cc2)cc1`: 24.3% (inactive); for `CC(O)c1ccc(Oc2ccc(Br)cc2)cc1` (stereo not drawn): 72.8% (active).
With `COc1cc(NC(=O)c2ccc(C)o2)cc(OC)c1`, the inhibition is 81.4% (active).
For `NC(=N/N=C\c1ccc(Cl)cc1)N/N=C\c1ccc(Cl)cc1`, the inhibition is 101% (active).
The result for `Cc1noc(-c2ccnc(NCc3ccc(C#N)cc3)c2)n1` reads 22.9% (inactive); that for `Cc1cc(=O)[nH]c(-n2nc(-c3cccs3)cc2NC(=O)c2ccccc2C)n1`, 98.2% (active); that for `O=C(CSc1nnc(C23CC4CC(CC(C4)C2)C3)o1)N1CCCC1`, 45.1% (inactive).
On to `COc1ccc(NC(=O)c2sc(=O)n(Cc3ccc(C)cc3)c2C)cc1`, for which the inhibition is 79.5% (active).
With `Cc1nc([N+](=O)[O-])cn1CCC(=O)NOCc1ccccc1`, the inhibition was -5.24% (inactive).
The same measure for `CC(C)Oc1ccc(CNC(=O)c2ccco2)cc1F`: 99.8% (active); for `Cc1nc(C)c(-c2ccc(SCc3c(F)cccc3Cl)nn2)s1`: 69.8% (active); for `Oc1ccc(C2=CCN(c3nnc(Br)s3)CC2)cc1`: 95.1% (active).
`Cc1cc(OCC2CN(C(=O)Cc3cccc(Cl)c3)CCO2)ccc1Cl` (stereo not drawn): the inhibition was 31% (inactive).
The same measure for `Cc1ccc(Cn2nnc3c(=S)nc[nH]c32)cc1`: 92.2% (active).
Consider `CC(=O)NCCC1CCCCN1C(=O)Nc1ccc(Oc2ccccc2)cc1` (stereo not drawn), for which the inhibition is 83.9% (active).
With `CCCCCCCOc1ccc(C(C)=NOC)cc1`, the inhibition is 41.4% (inactive).
The result for `CC(=O)N(C)c1ccc(NC(C)c2ccc(F)c(F)c2)cc1` (stereo not drawn) reads 20% (inactive); that for `Cc1[nH]n(-c2nc3ccccc3s2)c(=O)c1C=NC(C)c1ccccc1` (stereo not drawn), 86.9% (active); that for `Cc1ccc(Sc2ccc(NC(=O)C3=COCCO3)cc2)cc1C`, 33.3% (inactive).
In the case of `Nc1nc2c3ccccc3nc(-c3ccccc3)n2n1`, the inhibition was 83.3% (active).
For `CCn1ncc(CN2CCCC(C(=O)Nc3cccc(-c4cc5ccccc5[nH]4)c3)C2)c1C` (stereo not drawn), the inhibition is 24.9% (inactive).
The result for `COc1ccc(-c2cc(NC(=O)C3CC3)ccc2OC)cc1` reads 93.7% (active).
As for `Cc1ccc2nc(/C(Cl)=C/c3cccc(OCc4cccc(C#N)c4)c3)cc(=O)n2c1`, the inhibition was 32.1% (inactive).
The result for `Cc1ccc2nc(-c3cccc(N)c3C)oc2c1` reads 42.1% (inactive); that for `O=C(Nc1nc(OCC(F)(F)F)cnc1-c1ccc(Cl)cc1Cl)c1ccco1`, 64.5% (active); that for `CCNC(=O)c1cc(N2CCC(c3ccc(OC)cc3)C2)ccn1` (stereo not drawn), -14.2% (inactive).
The result for `CCCc1nc2sc3c(NCCN(C)C)ncnc3c2c2c1CCCC2` reads -36.3% (inactive).
The result for `Cc1c2c(nc3cc4c(cc13)OCO4)CCc1ccccc1-2` reads 76.4% (active); that for `CC(C)(C)NC(=O)[C@H]1CC[C@H]2[C@@H]3CC[C@H]4NC(=O)C=C[C@]4(C)[C@H]3CC[C@]12C`, 86.4% (active).
For the compound `CCOc1ccc(-c2nnc(SCC#N)o2)cc1`, the inhibition was -18% (inactive).
The same measure for `c1ccc(N2CCN(c3ccccn3)CC2)cc1`: 61.2% (active); for `CC(C)c1cc(C(=O)N2C[C@@H]3[C@H](C2)[C@H]2CC[C@@H]3O2)cs1`: -8.56% (inactive).
For the compound `C=C(C)c1cccc(C(C)(C)NC(=O)Nc2ncccn2)c1`, the inhibition is -1.81% (inactive).
The result for `O=C(Cc1noc(C2CC2c2ccc(Cl)cc2)n1)NC1CCCC1` (stereo not drawn) reads 91.9% (active); that for `O=S(=O)(Nc1ccc(F)cc1F)c1ccccc1Cl`, 82.3% (active); that for `Cc1ccc(NS(=O)(=O)c2cc(Cl)cc(Cl)c2)cc1`, 88.4% (active).
As for `CCOc1cc(C2=NN(c3ccc(C)cc3)C(=O)CC2)ccc1O`, the inhibition is 6.87% (inactive).
`CC1COCCN1C(=O)NC(c1cc(F)ccc1F)C1CC1` (stereo not drawn): the inhibition was -42.7% (inactive).
The same measure for `CCCC1C=CCN1C(=O)c1cc(COc2ccc3c(c2)OCO3)[nH]n1` (stereo not drawn): 31.8% (inactive).
The same measure for `c1ccc(-c2cc(-c3ccccc3)on2)cc1`: 46.9% (inactive); for `CC(CNC(=O)CCc1nnc(CCC2CCCCC2)o1)c1ccccc1` (stereo not drawn): 57.9% (active).
With `CC(Oc1ccc(F)cc1)c1n[nH]c(=S)o1` (stereo not drawn), the inhibition was -17.5% (inactive).
Take `Fc1ccc(-c2nnc(SCc3cc(Cl)c4c(c3)OCCO4)o2)cc1`: the inhibition was 95.4% (active).
As for `O=C(COc1ccc2oc3c(c2c1)CCCC3)NCc1cccnc1`, the inhibition is -6.78% (inactive).
`COc1cc2c(cc1/C=C/C(=O)N1CCc3ccccc31)OC(C)C2` (stereo not drawn): the inhibition was 59.3% (active).
The same measure for `CCCCn1c(O)c(C=Nc2ccc(CC)cc2)c(C)c(C#N)c1=O`: 24.8% (inactive); for `CCC(=O)c1ccc(-c2ccc(Br)cc2F)cc1`: 29% (inactive); for `O=c1[nH]c2ccc(S(=O)(=O)Nc3ccc(Cl)cc3Cl)cc2s1`: 19% (inactive).
The same measure for `O=c1c2ccccc2nnn1Cc1ccc(Cl)cc1`: 103% (active); for `CCOc1cc(C=NNc2nc(C)cs2)ccc1OC`: 72% (active); for `COc1ccc(-c2nnc(SCC(=O)NC(C)(C)C)o2)cc1`: 38.2% (inactive).
The result for `COC(=O)c1cc(C)nc(N(C)C)c1C(=O)OC` reads -14.7% (inactive).
As to `Cc1nc(C)c(CN2CCC(C(=O)Nc3ccc(Oc4ccccc4F)cc3)CC2)nc1C`, the inhibition is 82.5% (active).
On to `CN(Cc1ccc2c(c1)OCO2)c1ccc(C(=O)NC2CC2)cn1`, for which the inhibition is 12.6% (inactive).
The result for `Cc1cc(OCCN2CCN(Cc3ccccc3)CC2)ccc1I` reads 88.7% (active); that for `O=C(NN=C1C(=O)c2cccc3cccc1c23)NC1CCCCC1`, -1.18% (inactive).
